Here are results for 25 compounds from PubChem BioAssay.

Values without a mark were called inactive.

NADPH oxidase 4 (Homo sapiens), sequence (Q9NPH5 whole entry, looked up): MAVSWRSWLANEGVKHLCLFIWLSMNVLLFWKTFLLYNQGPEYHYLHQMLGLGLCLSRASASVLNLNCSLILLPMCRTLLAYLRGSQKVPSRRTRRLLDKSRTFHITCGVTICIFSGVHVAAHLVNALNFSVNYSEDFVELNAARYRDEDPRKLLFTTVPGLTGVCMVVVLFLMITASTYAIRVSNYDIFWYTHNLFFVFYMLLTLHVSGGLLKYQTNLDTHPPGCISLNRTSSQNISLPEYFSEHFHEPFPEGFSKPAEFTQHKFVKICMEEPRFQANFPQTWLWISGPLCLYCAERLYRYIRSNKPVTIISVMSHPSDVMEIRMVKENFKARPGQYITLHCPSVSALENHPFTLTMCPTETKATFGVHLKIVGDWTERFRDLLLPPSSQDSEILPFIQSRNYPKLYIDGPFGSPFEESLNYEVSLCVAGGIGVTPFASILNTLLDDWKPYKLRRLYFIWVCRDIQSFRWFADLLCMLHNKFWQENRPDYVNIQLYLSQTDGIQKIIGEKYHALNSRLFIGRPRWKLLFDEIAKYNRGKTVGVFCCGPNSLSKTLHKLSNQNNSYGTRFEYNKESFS

This assay addresses NADPH oxidase 4 (Homo sapiens) (UniProt Q9NPH5). Briefly: compounds shifting NOX4 Amplex Red fluorescence – cell-based, HEK293-NOX4, tetracycline-induced, NOX inhibitor project, primary screen (AID 1160). The settings on record: HEK293-NOX4, Amplex Red H2O2 fluorescence, 45 min; higher = more signal, called active from +8 up or from −8 down.
Turning to `COc1ccc([Si](C)(C)[C@@H]2[C@@H](CCO)O[C@]3(C(=O)N(Cc4ccc(N5C(=O)COc6ccccc65)cc4)c4ccccc43)[C@H]2C)cc1`, the z-score was 1.46.
Regarding `CN(C)CCCNC(=O)[C@@]1(C)c2ccccc2C(=O)N(Cc2cc(F)cc(C(F)(F)F)c2)[C@H]1c1ccc(CO)cc1`, the z-score is 0.835.
As for `C=C(COC)/C(=C/C[C@@H](OC(C)=O)c1ccc(OCCO)cc1)c1cc(C(=O)OC)ccc1OC`, the z-score was -0.355.
Regarding `CCCC[C@@H]1C[C@H]1[C@@H](NC(=O)c1ccco1)c1ccc(Cl)cc1`, the z-score was -2.56.
Take `CC1CC/C=C\[C@H]2OC34C=CCN(Cn5nnc6ccccc65)C(=O)[C@H]3N(C(CO)C(C)C)C(=O)[C@@H]4C2C(=O)O1` (stereo not given in full): the z-score was 0.134.
For `[N-]=[N+]=Nc1ccccc1[C@H]1OC(c2ccc(OCCCO)cc2)=N[C@@]1(Cc1ccccc1)C(=O)O`, the z-score is 1.5.
As to `O=C1C2C=CC(C(O)C(c3ccccc3)c3ccccc3)N(n3cnnc3)C2C(=O)N1Cc1ccccc1` (stereo not given), the z-score was -2.83.
As for `CN1C(=O)C2C=CC(C(O)Cc3ccccc3)N(Nc3ccccc3)C2C1=O` (stereo not given), the z-score was -4.77.
As for `NC(=O)[C@@H]1[C@H]2C(=O)O[C@H](c3ccccc3)[C@H](c3ccccc3)N2[C@H](c2ccc(O)cc2)[C@@]12C(=O)Nc1ccc(C#CC3(O)CCCCCC3)cc12`, the figure is -0.258; as for `COCCOC(=O)N1C(=O)[C@@]2(c3cc(C#Cc4ccc(OC)cc4)ccc31)[C@H](C(=O)N1CCCCCCC1)[C@H]1C(=O)O[C@H](c3ccccc3)[C@H](c3ccccc3)N1[C@@H]2c1ccc(OCCO)cc1`, 0.266; as for `CCOC(=O)C[C@H]1[C@H](OC(=O)Cc2ccc3c(c2)OCO3)[C@@H](NC(=O)c2ccc(-c3ccccc3)cc2)c2cc(OCCCO)ccc2N1C(=O)Cc1ccc(OC)cc1`, 1.26.
As for `O=C1[C@H]2C=C(Br)[C@H](C[C@@H]2c2ccccc2)[C@@]12CO2`, the figure is 0.141; as for `CCOC(=O)[C@H]1C/C=C/C[C@H](C(=O)OCC)C(=O)O[C@H]2[C@@H](OC)O[C@H](CO)[C@@H](OC(=O)Nc3ccc(C#N)cc3)[C@@H]2OC1=O`, 0.2.
On to `COC(=O)C(CC#Cc1ccc2c(c1)[C@]1(C(=O)N2)[C@H](c2ccc(O)cc2)N2[C@H](c3ccccc3)[C@H](c3ccccc3)OC(=O)[C@H]2[C@@H]1C(=O)Nc1nc2ccccc2s1)C(=O)OC`, for which the z-score is 0.604.
As for `COc1ccc(C(O)C2C=CC3C(=O)NC(=O)C3N2Nc2ccccn2)cc1` (stereo not given), the z-score was -2.56.
Consider `C#CCN(CC1=CCCCC1)[C@H](c1ccccc1Br)[C@@H](O)Cc1ccccc1`, for which the z-score was 0.191.
`CC(C)OC(=O)C=C1C[C@@H](c2ccccc2C(F)(F)F)O[C@@H](c2ccccc2C(F)(F)F)O1`: the z-score was -0.64.
As for `COCCCNC(=O)[C@@]1(Cc2ccccc2N=[N+]=[N-])N=C(c2ccc(OCCCO)cc2)O[C@H]1c1ccccc1N=[N+]=[N-]`, the figure is 0.518; as for `O=C1C2C=CC(C(O)C3CCCCC3)N(Nc3ccc([N+](=O)[O-])cc3)C2C(=O)N1c1ccccc1` (stereo not given), -3.38; as for `COCC(=C=CC[C@@H](O)c1ccccc1OCCO)C[C@@H](O)c1cc(Cl)cc(Cl)c1O`, -0.894.
`O=C1c2ccccc2[C@](Cc2ccccc2I)(C(=O)NC2CC2)[C@H](c2ccc(CO)cc2)N1Cc1ccccc1`: the z-score is -0.127.
In the case of `CCOC(=O)C[C@H]1[C@H](OC(=O)Cc2ccc3c(c2)OCO3)[C@@H](NC(=O)c2ccc3ccccc3c2)c2cc(OCCCO)ccc2N1C(=O)c1ccccc1`, the z-score is 0.321.
As for `C=CCNC(=O)[C@H]1[C@@H]2C(=O)O[C@@H](c3ccccc3)[C@@H](c3ccccc3)N2[C@@H](c2ccc(OCCO)cc2)[C@]12C(=O)N(C(=O)OCCOC)c1ccccc12`, the z-score was 0.743.
With `CCOC(=O)C[C@H]1[C@H](OC(=O)Cc2ccc3c(c2)OCO3)[C@@H](NC(=O)c2ccc(-c3ccccc3)cc2)c2cc(OCCCO)ccc2N1C(=O)c1ccc2ccccc2n1`, the z-score was -1.28.
Take `C=CCN1C(=O)[C@]2(O[C@H](CCO)[C@@H]([Si](C)(C)c3ccc(OC)cc3)[C@@H]2C)c2cc(N3C(=O)c4cccc5cccc3c45)ccc21`: the z-score was 0.4.
